From PubChem BioAssay AID588405 (Sanford-Burnham Center for Chemical Genomics, 2011)
About 6,200 (1.7%) of roughly 360,000 compounds were called active. For the sample, actives were picked, then their nearest neighbours and some compounds at random. A number with no mark means an inactive call.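 How the source made its calls: active means inhibition of at least 50% at 20 µM; inactive means the rest.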

assay: inhibition of PEG-3 promoter activity – cell-based, HeLa, luciferase luminescence, primary screen (AID 588405); details: HeLa PEG-Prom luciferase reporter, overnight, at 20 µM, active compounds read high

With `Cc1ccc(S(=O)(=O)NCC(=O)NNC(=O)c2ccc(Br)cc2)cc1C` as the compound, how does the inhibition read?
The inhibition was 4.68%.

With `CC(C)C1C(=O)N(Cc2cn(CCC3OCCO3)nn2)CCS(=O)(=O)N1Cc1ccc(-c2ccccc2C(F)(F)F)cc1` (stereo not drawn) as the compound, how does the inhibition read?
The inhibition was 12.5%.

For `CCCc1ccc(C(=O)COC(=O)CN2C(=O)NC3(CCCCC3C)C2=O)cc1` (stereo not drawn), which inhibition is on record?
Its inhibition is -7.49%.

For `OC[C@@H]1CN(Cc2ccc(F)cc2)C[C@H](n2cnc3c(NC4CCCC4)ncnc32)O1`, which inhibition is on record?
The inhibition was 12.2%.

With `Cn1c(NCc2cccnc2)nc2cc(-c3ccc(F)cc3)sc2c1=O` as the compound, how does the inhibition read?
Its inhibition is -200%.

With `CC(=O)Nc1ccc(-c2ccnc3c2CC(C(=O)NC(C)C)O3)cc1` (stereo not drawn) as the compound, how does the inhibition read?
Its inhibition is -1.44%.

Which inhibition does the source give for `C=CC[C@@H](CC(=O)N[C@@H](CO)Cc1ccccc1)C(=O)NCCOC(=O)[C@@H](CC=C)CC(=O)OC(C)(C)C` here?
The inhibition was 4.88%.

With `COc1cccc2sc3cc(NCC[C@@H]4CCCN4C)ccc3c(=O)c12` as the compound, how does the inhibition read?
The inhibition was -254%.

For `Cc1ccc(F)c(S(=O)(=O)NC(=O)C2(C)CCN2C(=O)c2ccco2)c1` (stereo not drawn), which inhibition is on record?
Its inhibition is -1.32%.

For `COc1cccc(-c2cc3nc(NCc4ccccc4OC)n(C)c(=O)c3s2)c1`, which inhibition is on record?
Its inhibition is -50%.

For `COc1ccc(OC)c(C(O)c2nc3ccccc3n2C)c1` (stereo not drawn), which inhibition is on record?
Its inhibition is 0.26%.

For `CCOC(=O)c1ccc(NC(=O)CNC(=O)c2ccco2)cc1`, which inhibition is on record?
Its inhibition is 102% (active).

Which inhibition does the source give for `Clc1cccc(Cc2c(-c3cccc(Cl)c3)nc3ccc(Cl)cn23)c1` here?
Its inhibition is -112%.

Which inhibition does the source give for `COc1ccc(C(C)C)cc1-c1ccc2nncn2c1` here?
Its inhibition is -16.5%.

Which inhibition does the source give for `Cc1ccc(-c2cnc(C(O)c3cc(Cl)cc(Cl)c3)[nH]2)cc1` (stereo not drawn) here?
The inhibition was 37.2%.

With `COc1ccc(-c2ccc(OC(=O)NC3CCS(=O)(=O)C3)cc2)cc1` (stereo not drawn) as the compound, how does the inhibition read?
The inhibition was -160%.

With `CN[C@H](C(=O)NC[C@H]1O[C@@H](n2cnc3c(N)ncnc32)[C@H](O)[C@@H]1O)[C@@H](C)OCc1ccccc1` as the compound, how does the inhibition read?
The inhibition was -6.23%.

Which inhibition does the source give for `Cc1ccc(CN2CC(N3CCC(Cc4ccccc4)CC3)CS2(=O)=O)cc1` (stereo not drawn) here?
The inhibition was 15.9%.

For `CCCC(=O)N1CCC1(C)C(=O)NCc1ccc(SC)cc1` (stereo not drawn), which inhibition is on record?
The inhibition was -5.97%.

Which inhibition does the source give for `CCc1nc2ccc(C(=O)NC3CCN(Cc4ccccc4)CC3)cn2c1N(C)CCN1CCOCC1` here?
Its inhibition is -22.2%.

For `CCCCN(C=O)c1c(CC)nc2c(OCCC3CCCCC3)cccn12`, which inhibition is on record?
The inhibition was 18.3%.

With `COc1ccc(S(=O)(=O)N2CCCCC2c2cc(C(=O)NCc3ccc(F)cc3)no2)cc1` (stereo not drawn) as the compound, how does the inhibition read?
Its inhibition is 15.3%.

For `Cc1ccc(N2C(=O)CC(NCc3ccc4c(c3)OCO4)C2=O)cc1Cl` (stereo not drawn), which inhibition is on record?
The inhibition was -15.9%.

Which inhibition does the source give for `C#CCOc1ccc(/C=C2/C(=O)ON=C2C)cc1OCC` here?
Its inhibition is 27.9%.

For `Cc1nc(N=C(N)N)nc2c(C)cccc12`, which inhibition is on record?
The inhibition was 20.3%.

Which inhibition does the source give for `CCN(CC)CCOc1ccc2c(c1)C(=NNC(=O)c1ccccn1)c1cc(OCCN(CC)CC)ccc1-2` here?
Its inhibition is 109% (active).

Which inhibition does the source give for `COc1ccccc1-n1nnnc1S(=O)(=O)Cc1ccc(Cl)cc1` here?
Its inhibition is 108% (active).

Which inhibition does the source give for `CCCc1ccc(C(O)c2ncc(-c3cccc(OC)c3)[nH]2)cc1` (stereo not drawn) here?
Its inhibition is -5.53%.

With `Cc1ccc(F)c(S(=O)(=O)NC(=O)C2(C)CCN2C(=O)CCc2cccs2)c1` (stereo not drawn) as the compound, how does the inhibition read?
Its inhibition is -1.22%.

With `O=C(C[C@H]1C[C@H](C(=O)N2CCOCC2)[C@@]2(CCC3CCCC3)c3[nH]c4ccc(Cl)cc4c3CCN2C1=O)NCc1ccco1` as the compound, how does the inhibition read?
Its inhibition is 61.1% (active).

Which inhibition does the source give for `Cc1ccc(Sc2ccc(NC(=O)c3ccc(F)cc3)cc2C#N)cc1` here?
The inhibition was -1.6%.

Which inhibition does the source give for `CCCC[C@@H]1CN=C(N)N1CCc1cc(C(F)(F)F)cc(C(F)(F)F)c1` here?
The inhibition was 64.1% (active).

Which inhibition does the source give for `CC1(Oc2ccc(Cl)cc2)CCN(Cc2csc3ccccc23)C1` (stereo not drawn) here?
The inhibition was -17.9%.

Which inhibition does the source give for `CCc1nc2c(OCc3cccc(OC)c3)cccn2c1N(C)C(=O)C(C)C` here?
The inhibition was 17.8%.

For `COc1ccc(CCNC(=O)CN(c2ccccc2)S(C)(=O)=O)cc1OC`, which inhibition is on record?
The inhibition was 18.5%.

With `COCCNC(=O)C1CCCN(Cc2ccccc2Cl)CC1` (stereo not drawn) as the compound, how does the inhibition read?
Its inhibition is 5.2%.

Which inhibition does the source give for `Cc1nnc(NC(=O)C(c2ccccc2)c2ccccc2)s1` here?
Its inhibition is -0.94%.

For `CCN(CC)CCN(C(=O)c1ccc2c(c1)CCCC2)c1nc2c(OC)cccc2s1`, which inhibition is on record?
Its inhibition is -7.74%.

Which inhibition does the source give for `COc1ccc(-c2cc(C(=O)NCCCN3CCCC3=O)c3ccccc3n2)cc1OC` here?
The inhibition was -2.28%.

With `COCC(C)n1c(C)cc(C(=O)COc2ccc(C)nc2[N+](=O)[O-])c1C` (stereo not drawn) as the compound, how does the inhibition read?
The inhibition was 43.5%.

With `COc1ccc(-c2ccc(C(=O)NC(C)C)c3occc23)c(C)c1` as the compound, how does the inhibition read?
The inhibition was -11.5%.

With `CCC1CCCCN1CCCNC(=O)c1cc2c(Cl)nc3ccccc3c2s1` (stereo not drawn) as the compound, how does the inhibition read?
The inhibition was 100% (active).

Which inhibition does the source give for `CCCCC(=O)N/N=C(\C)CC(=O)Nc1cc(Cl)ccc1OC` here?
The inhibition was 93.5% (active).

For `CC(=O)N1CCN(S(=O)(=O)c2ccc(C)c([N+](=O)[O-])c2)C1C(C)C` (stereo not drawn), which inhibition is on record?
The inhibition was 9.74%.

With `Nc1ncnc2c1ncn2[C@@H]1O[C@H](CNC(=O)[C@H](N)Cc2cccnc2)[C@@H](O)[C@H]1O` as the compound, how does the inhibition read?
The inhibition was -0.67%.

For `CCOC(=O)C1=CC[C@@H](c2ccccc2)N(S(=O)(=O)c2ccc(C)cc2)[C@H]1c1ccc(CC)cc1`, which inhibition is on record?
The inhibition was 13%.

With `CCCCn1c(N)c(N2CCOCC2)c(=O)n(CC(=O)NCCc2ccccc2)c1=O` as the compound, how does the inhibition read?
The inhibition was 2.61%.

Which inhibition does the source give for `Cc1ccc(C)c(C(O)c2ncc(-c3cccc4ccccc34)[nH]2)c1` (stereo not drawn) here?
Its inhibition is 17.3%.

Which inhibition does the source give for `O=C(CSc1nc(Nc2ccccc2)nc(N2CCOCC2)n1)Nc1cc(Cl)ccc1O` here?
The inhibition was 86.5% (active).

For `O=C1N=C(N2CCc3ccccc3C2)S/C1=C\c1ccc(O)cc1`, which inhibition is on record?
Its inhibition is -5.21%.

With `CCOC1=C2CN(S(=O)(=O)c3ccc(C)cc3)[C@H](c3cccs3)C[C@H]2[C@H]2C(=O)N(c3ccccc3)C(=O)[C@H]2C1` as the compound, how does the inhibition read?
Its inhibition is -59.4%.

With `CC1(c2ccccc2)CC(C)(C)N(C(=O)c2cc([N+](=O)[O-])cc([N+](=O)[O-])c2)c2ccccc21` (stereo not drawn) as the compound, how does the inhibition read?
The inhibition was 16.3%.

For `CC(C)Oc1c(Br)cc(Br)cc1/C=N/NC(N)=S`, which inhibition is on record?
Its inhibition is 48.7%.

Which inhibition does the source give for `CCC(C)(C)c1ccc(Oc2ccc(NC(=O)COC(=O)C3=COCCO3)cc2)cc1` here?
Its inhibition is 11.8%.

With `COC(=O)c1c(NC(=O)COc2ccc(Cl)cc2Cl)sc2c1CC(C)(C)NC2(C)C` as the compound, how does the inhibition read?
The inhibition was 92.3% (active).

With `OC[C@@H]1CN(Cc2ccc3c(c2)OCO3)C[C@H](n2cnc3c(NCc4ccco4)ncnc32)O1` as the compound, how does the inhibition read?
The inhibition was -2.19%.

Which inhibition does the source give for `CN(C)c1ccc(Nc2c3c4c(cccc4n(C)c2=O)C(=O)c2ccccc2-3)cc1` here?
Its inhibition is 54.9% (active).

For `COc1ccccc1Cc1c(-c2ccc(Cl)cc2)nc2ccc(Cl)cn12`, which inhibition is on record?
The inhibition was -200%.
